Measured values taken from PubChem BioAssay AID624483 (NMMLSC, 2012).
Out of some 360,000 compounds screened, about 11,000 (3.1%) were called active. Roughly 2% stayed inconclusive and do not appear here. Cut-off read from the data, not from the text of the source: active = fluorescence intensity above about 16000; inconclusive = no clear call, values can overlap the other calls; inactive = below that. The list comes from a sample in which actives are over-represented; it also holds similar structures and randomly drawn compounds.

Assay: counter-screen for toxin protease inhibitors: compound fluorescence, primary screen, artefact control for toxin protease inhibitor project, biochemical, multiplex microsphere, HTS (AID 624483)
Settings: compound autofluorescence counterscreen, microsphere flow cytometry; active compounds read high
In the case of `COc1ccc(Cl)cc1NC(=O)c1oc(C)nc1C`, the fluorescence intensity is reported as 11300 (inactive).
In the case of `Cc1cc(=O)oc2cc(NC(=O)C(C)Oc3ccccc3)ccc12` (stereo unspecified), the fluorescence intensity is reported as 5330 (inactive).
With `O=S(=O)(NC1CCCCC1N1CCC(O)CC1)c1ccc(Cl)cc1` (stereo unspecified) the fluorescence intensity was 38100 (active).
In the case of `Cc1nnc(SCCCn2c(N3CCCCC3)nc3c2c(=O)[nH]c(=O)n3C)s1`, the fluorescence intensity is reported as 20700 (active).
With `CCn1c(CNC(=O)c2ccc(OC)c(OC)c2)nnc1SCC(=O)Nc1ccccc1` the fluorescence intensity was 11100 (inactive).
In the case of `O=C(C=CC(=O)Nc1ccc(F)cc1F)Nc1ccc(F)cc1F`, the fluorescence intensity is reported as 6040 (inactive).
For `O=C(CCc1nc2sc3c(c2c(=O)[nH]1)CCCC3)NCC(=O)Nc1ccccc1Br`, the fluorescence intensity was 3820 (inactive).
In the case of `CCN(CC)c1ccc(C(=O)OCC(=O)c2ccco2)cc1`, the fluorescence intensity is reported as 4360 (inactive).
In the case of `CCOC(=O)N1CCN(C(=O)COc2ccc3oc4c(c3c2)CCCC4)CC1`, the fluorescence intensity is reported as 4590 (inactive).
In the case of `COc1ccc(CN2CCC(C)(Oc3cccc(F)c3)C2)c2ccccc12` (stereo unspecified), the fluorescence intensity is reported as 3240 (inactive).
With `CN(C)C(=O)c1cccn(Cc2cccc(C(F)(F)F)c2)c1=O` the fluorescence intensity was 4630 (inactive).
In the case of `CCc1ccc(NC(=O)C(=O)NNC(=O)c2cccs2)cc1`, the fluorescence intensity is reported as 5780 (inactive).
With `C[C@H]1Cn2cnc(C(=O)N[C@@H](Cc3c[nH]c4ccccc34)C(=O)OC(C)(C)C)c2C(=O)N1` the fluorescence intensity was 3860 (inactive).
With `CCc1nc2c(OCC(N)=O)cccn2c1N(C)C(=O)c1ccc(OC)cc1` the fluorescence intensity was 3440 (inactive).
In the case of `Cc1c(C(=O)NCc2ccc(C#N)cc2)sc(=O)n1Cc1ccc(C(=O)N(C)C)cc1`, the fluorescence intensity is reported as 4330 (inactive).
With `CCOc1ccc(-n2c(SCC(N)=O)nnc2-c2ccco2)cc1` the fluorescence intensity was 3680 (inactive).
In the case of `Cc1ccc(-n2c(C)cc(C(=O)CSc3nnc4ccccn34)c2C)cc1`, the fluorescence intensity is reported as 2510 (inactive).
For `COc1cccc(CSc2nc3nc(C)cc(C)n3n2)c1`, the fluorescence intensity was 3360 (inactive).
In the case of `O=C1c2cccnc2C(Nc2ccc(S(=O)(=O)N3CCCCCC3)cc2)N1Cc1ccccc1` (stereo unspecified), the fluorescence intensity is reported as 21600 (active).
For `Cc1ccc(C(=O)Nc2ncccc2C)cc1S(=O)(=O)N1CCOCC1`, the fluorescence intensity was 5280 (inactive).
With `COc1ccc(-c2csc(Nc3cccc(C)n3)n2)cc1OC` the fluorescence intensity was 3770 (inactive).
For `O=C(Cn1cc(/C=N/NC(=O)c2cccc(C(F)(F)F)c2)c2ccccc21)Nc1ccc(F)cc1`, the fluorescence intensity was 23300 (active).
For `CCN(CC)CCCNC(=O)c1cc(-c2cccc(Cl)c2)on1`, the fluorescence intensity was 22000 (active).
In the case of `CCn1c(Cc2cccs2)nnc1SCC(=O)c1ccc(C)cc1`, the fluorescence intensity is reported as 23000 (active).
With `COc1cc(C2C3C(=O)N(c4ccccc4)C(=O)C3ON2c2ccccc2)ccc1O` (stereo unspecified) the fluorescence intensity was 3690 (inactive).
In the case of `Nc1scc[n+]1Cc1cccc2cccnc12`, the fluorescence intensity is reported as 3430 (inactive).
In the case of `CCCc1cc(=S)n2c([nH]c3ccccc32)c1C#N`, the fluorescence intensity is reported as 3240 (inactive).
In the case of `Cc1ccc(-c2nc(COC(=O)c3c(C)noc3C)cs2)cc1`, the fluorescence intensity is reported as 9900 (inactive).
In the case of `COc1ccc(-c2[nH]nc3c2C(c2ccncc2)C(C#N)=C(N)O3)cc1` (stereo unspecified), the fluorescence intensity is reported as 3830 (inactive).
For `COc1ccc(NC(=O)NCCN2CCN(c3ccc(C)cc3)CC2)c(Cl)c1`, the fluorescence intensity was 3770 (inactive).
In the case of `Cc1nnsc1S(=O)(=O)Cc1ccccc1Cl`, the fluorescence intensity is reported as 22200 (active).
In the case of `COc1cc(C(O)c2nc(-c3cccc(C(=O)O)c3)cs2)ccc1F` (stereo unspecified), the fluorescence intensity is reported as 3440 (inactive).
In the case of `CCN1C(=O)[C@H]2[C@@H](c3ccc(C(F)(F)F)cc3)N[C@]3(CCCN(Cc4ccc(Br)cc4)C3=O)[C@H]2C1=O`, the fluorescence intensity is reported as 3620 (inactive).
With `CC1(C(=O)NS(=O)(=O)c2ccccc2)CCN1C(=O)C1CCCCC1` (stereo unspecified) the fluorescence intensity was 3660 (inactive).
In the case of `Cc1ccn2c(=O)nc(SCC(=O)NCc3ccc4c(c3)OCO4)nc2c1`, the fluorescence intensity is reported as 5730 (inactive).
With `COC(=O)[C@]12CCCCC=C1N(CCC1=CCCCC1)C(=O)[C@H](CC(=O)NCC1CCCCC1)C2` the fluorescence intensity was 4280 (inactive).
In the case of `COc1cc(C(=O)NN(CCC#N)C2=NS(=O)(=O)c3ccccc32)cc(OC)c1OC`, the fluorescence intensity is reported as 4420 (inactive).
With `COc1cccc(NC(=O)N2CCCC2C(=O)NC2CCCCC2)c1` (stereo unspecified) the fluorescence intensity was 6160 (inactive).
With `CN1CCN(C(=O)c2ccc(-c3cc4nc(NCc5cccnc5)n(C)c(=O)c4s3)cc2)CC1` the fluorescence intensity was 3940 (inactive).
In the case of `Cc1cccc(C)c1N1CCN(S(=O)(=O)N2CCOCC2)CC1`, the fluorescence intensity is reported as 23800 (active).
For `CCCC(=O)N1CCC1(C)C(=O)NCc1ccc(C(C)C)cc1` (stereo unspecified), the fluorescence intensity was 3880 (inactive).
With `Clc1ccccc1Nc1nc(NCc2cccs2)nc2ccsc12` the fluorescence intensity was 2970 (inactive).
For `O=C(CN1CCN(c2ccccn2)CC1)NC1CCCCC1`, the fluorescence intensity was 5140 (inactive).
With `FC(F)(F)c1ccccc1Cc1c(-c2ccccc2)nc2c3ccccc3ccn12` the fluorescence intensity was 6460 (inactive).
For `c1ccc2c(C[n+]3csc4ccccc43)cccc2c1`, the fluorescence intensity was 24500 (active).
For `CCn1c(C)nc2cc(C(=O)NNS(=O)(=O)c3ccc(C)cc3C)ccc21`, the fluorescence intensity was 22500 (active).
For `COc1ccc(CCNC(=O)c2c(C)nn(-c3ccccc3)c2Cl)cc1`, the fluorescence intensity was 5520 (inactive).
With `O=C(NCc1ccccc1Cl)c1csc([C@@H]2O[C@H](CO)[C@@H](O)[C@H]2O)n1` the fluorescence intensity was 3690 (inactive).
In the case of `COc1ccc(NC(=O)CN(Cc2ccccc2)S(C)(=O)=O)cc1OC`, the fluorescence intensity is reported as 2130 (inactive).
For `CN(C)CCN1CCN(c2cc(-c3cccc(Cl)c3)nc3ccnn23)CC1`, the fluorescence intensity was 3570 (inactive).
With `CS(=O)(=O)N(CC(=O)N1CCN(Cc2ccccc2)CC1)c1ccc2c(c1)OCCO2` the fluorescence intensity was 23300 (active).
For `COc1ccccc1CN1CCCC(N2CCN(c3ccc(F)cc3)CC2)C1` (stereo unspecified), the fluorescence intensity was 4030 (inactive).
With `CC(=O)NC1=NC(=O)CS1` the fluorescence intensity was 22000 (active).
For `COCCOC(=O)C1=C(C)NC(=O)NC1c1cc2c(cc1Br)OCO2` (stereo unspecified), the fluorescence intensity was 3890 (inactive).
For `Cc1ccc(S(=O)(=O)NCC(C)NS(C)(=O)=O)cc1` (stereo unspecified), the fluorescence intensity was 17300 (active).
In the case of `OC[C@@H]1CN(Cc2ccncc2)C[C@H](n2cnc3c(N4CCN(c5ccccc5)CC4)ncnc32)O1`, the fluorescence intensity is reported as 3810 (inactive).
In the case of `COc1ccc(C(O)c2nc(-c3ccc(OC)nc3)cs2)cc1` (stereo unspecified), the fluorescence intensity is reported as 3040 (inactive).
With `CN(C)c1nc(N)nc(Cn2nnc(-c3ccc(C(F)(F)F)cc3)n2)n1` the fluorescence intensity was 5180 (inactive).
With `COc1ccccc1CNS(=O)(=O)c1ccc(C)cc1` the fluorescence intensity was 3200 (inactive).
For `COc1ccc(OCC(=O)OCCN(C)C)cc1`, the fluorescence intensity was 2140 (inactive).
With `O=C(CSc1nnc(-c2cccnc2)n1CCc1ccccc1)NCc1ccccc1` the fluorescence intensity was 2870 (inactive).
With `CCOC1=C2[C@H]([C@H]3C(=O)N(c4ccccc4)C(=O)[C@H]3C1)[C@@H](c1ccccc1)N(S(=O)(=O)c1ccc(C)cc1)[C@H]2c1ccccc1` the fluorescence intensity was 5740 (inactive).
With `CC(C)(C)C(=O)c1c(N)[nH]c(C(=O)c2ccccc2)c1-c1ccc(F)cc1` the fluorescence intensity was 4830 (inactive).
With `CCCCCc1c(Cc2ccccc2)ncn1CCc1ccccc1OC` the fluorescence intensity was 4640 (inactive).
In the case of `CC(C)Oc1cc(F)ccc1-c1cc(C(=O)Nc2cccc(Cl)c2)[nH]n1`, the fluorescence intensity is reported as 3940 (inactive).
With `COC(=O)c1ccc(CSc2nc3cc(Cl)ccc3o2)cc1` the fluorescence intensity was 22300 (active).
With `Cc1nc(N)[nH]c(=O)c1Oc1cccc(C(F)(F)F)c1` the fluorescence intensity was 6010 (inactive).
For `CCN(c1ccccc1)S(=O)(=O)c1ccc(C(=O)Nc2ccccc2OC)cc1`, the fluorescence intensity was 3100 (inactive).
In the case of `COc1cc(/C=C/C(=O)OCC(=O)NCCCc2ccccc2)ccc1O`, the fluorescence intensity is reported as 5380 (inactive).
For `O=C(Nc1ccc2c(c1)OCCO2)C(C1CC1)N1CCC(Cc2ccccc2)CC1` (stereo unspecified), the fluorescence intensity was 5440 (inactive).
For `CC(=O)NC1CCN(CC(=O)Nc2nccs2)CC1`, the fluorescence intensity was 3460 (inactive).
In the case of `CN(C)c1ccc(N/C=C/C(=O)C(F)(F)F)cc1`, the fluorescence intensity is reported as 3470 (inactive).
In the case of `CCOc1cccc(OCCCOc2cccc3cccnc23)c1`, the fluorescence intensity is reported as 2100 (inactive).
In the case of `COC(=O)c1nc(NC(=O)c2ccc(Cl)cc2)n[nH]1`, the fluorescence intensity is reported as 12500 (inactive).
With `CCOC(=O)C1(C)CCCN(C(=O)c2ccc(N(C)C)cc2)C1` (stereo unspecified) the fluorescence intensity was 9620 (inactive).
In the case of `COc1ccccc1CNc1nc(Nc2ccccc2Cl)c2sccc2n1`, the fluorescence intensity is reported as 3450 (inactive).
In the case of `O=C(Nc1nnc(Cc2ccccc2)s1)c1cnccn1`, the fluorescence intensity is reported as 3990 (inactive).
For `CCCCCC(=O)N1CCN(S(=O)(=O)c2ccc3c(c2)OCCCO3)CC1`, the fluorescence intensity was 5990 (inactive).
With `CCN(Cc1nc2ccccc2c(=O)[nH]1)Cc1cc(=O)oc2cc(C)c(C)cc12` the fluorescence intensity was 22700 (active).
With `C=CCSc1nnc(Cn2c(=O)sc3ccccc32)n1C` the fluorescence intensity was 5480 (inactive).
In the case of `COCCCn1cc(CN2CC(N(C)C)CS2(=O)=O)nn1` (stereo unspecified), the fluorescence intensity is reported as 4380 (inactive).
With `Cc1cc2ccccn2c1C(=O)c1cccc(F)c1` the fluorescence intensity was 3460 (inactive).
For `O=C(COc1ccc(-c2ccccc2)cc1)NN=C1CCCC1`, the fluorescence intensity was 4340 (inactive).
In the case of `CC/C(C)=N/Nc1nc2sc3c(c2c(=O)[nH]1)CC(C)(C)OC3`, the fluorescence intensity is reported as 3170 (inactive).
With `CCC1CCCCN1S(=O)(=O)Cc1ccccc1Cl` (stereo unspecified) the fluorescence intensity was 5020 (inactive).
In the case of `O=C(NCc1ccc(F)cc1)c1cc(C2CCCCN2C(=O)c2ccccn2)on1` (stereo unspecified), the fluorescence intensity is reported as 4420 (inactive).
In the case of `COC(=O)c1ccc(S(=O)(=O)N(CCO)Cc2ccccc2)n1C`, the fluorescence intensity is reported as 5690 (inactive).
With `CC1(C)C(=O)C2(CCCCC2)C(=O)OC1c1cccs1` (stereo unspecified) the fluorescence intensity was 20700 (active).
For `CCOC(=O)c1cnc(SCC(=O)Nc2ccccc2C(=O)OC)nc1N`, the fluorescence intensity was 4740 (inactive).
In the case of `CCOC(=O)C1=C(C)NC(C)=C(C(=O)OCC)C1C1=COCCO1`, the fluorescence intensity is reported as 5040 (inactive).
For `COc1ccccc1C(=O)Nc1ccc(Nc2ccccc2)cc1`, the fluorescence intensity was 4350 (inactive).
